Most compounds without a hit are left out; they make up all but 21% or so of the library.
VP16 counter = Gal4-VP16 reporter inhibition counter-screen | Potency, µM (series often up to 53.6 µM), usual class: inhibitors | 310,000 compounds, 3.5% hits | Drosophila S2 Gal4-VP16 UAS-luciferase, luminescence, 20 h | AID 2546;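 further: Gal4-VP16 expression switched on by copper sulfate through the metallothionein promoter; nearly all actives have a fitted effect of over 50% in size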
RORg inh = inhibitors of mouse ROR gamma transcriptional activity; Drosophila S2 Gal4-RORgamma UAS-luciferase reporter, 20 h; Potency, µM (titrated, usually from 53.6 µM), most hits filed as inhibitors; 310,000 compounds, 5.4% hits; further: nearly all actives have a fitted effect of over 60% in size
Target sequence (P51450 whole entry, looked up, the tested form may be a part): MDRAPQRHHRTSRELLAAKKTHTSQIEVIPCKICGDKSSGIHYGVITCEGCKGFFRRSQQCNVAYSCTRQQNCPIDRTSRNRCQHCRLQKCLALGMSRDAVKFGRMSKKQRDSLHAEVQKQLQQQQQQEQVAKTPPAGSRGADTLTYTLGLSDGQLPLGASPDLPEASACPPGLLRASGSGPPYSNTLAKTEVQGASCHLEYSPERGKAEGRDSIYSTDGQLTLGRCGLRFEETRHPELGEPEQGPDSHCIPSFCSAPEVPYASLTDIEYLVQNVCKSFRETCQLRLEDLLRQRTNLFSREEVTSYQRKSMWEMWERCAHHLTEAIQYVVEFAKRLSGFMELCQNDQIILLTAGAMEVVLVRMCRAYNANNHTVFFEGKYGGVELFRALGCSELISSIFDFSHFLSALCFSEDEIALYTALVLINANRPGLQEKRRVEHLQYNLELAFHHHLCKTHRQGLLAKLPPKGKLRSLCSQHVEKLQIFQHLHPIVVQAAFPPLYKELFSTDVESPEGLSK
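Luminescence from a UAS-regulated Photinus luciferase reporter in stably transfected Drosophila Schneider cells is measured; decreased signal marks ROR gamma inhibition. Fusion expression is induced by 700 uM copper sulfate for 20 hr.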
IL-1B inflam inh = inflammasome signaling inhibition, IL-1 beta readout; THP-1 LPS/ATP IL-1B secretion, AlphaLISA, 16 h; hits give low values; activity change, % at 57.5 µM; 360,000 compounds, 4.7% hits; in the data active means activity change below about -50%; inconclusive means mostly about -30% to -49%
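THP-1 cells pretreated 1 hr with compounds (up to 57.5 uM final), then stimulated with LPS (250 ng/mL final) plus ATP (1.25 mM final); secreted IL-1B measured by AlphaLISA after 16 hr, decreased signal indicating inhibition.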
ELG1 DNA repair = blocks ELG1-dependent DNA repair in HEK293T cells; AID 504467; Potency, µM (top dose mostly 46.1 µM), actives largely listed as inhibitors; HEK293T ELG1-luciferase reporter, luminescence, 16 h; DNA damage induced by 5-fluorouridine; 330,000 compounds, 2.3% hits; further: nearly all actives have a fitted effect of over 55% in size
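Step one: seed 2,000 cells per well. Step two: pin-transfer compound or DMSO alongside 5-fluorouridine. Step three: incubate 16 hr, 37 °C, 5% CO2. Step four: add ONE-Glo, wait 30 min, read luminescence.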
TDP1 cell noCPT = qHTS for Inhibitors of human tyrosyl-DNA phosphodiesterase 1 (TDP1): qHTS in cells in absence of CPT. DT40 Tdp1-/- hTDP1 cells, no CPT, ATP luminescence, 48 h. Potency, µM (doses to about 46.2 µM), most hits filed as inhibitors. 420,000 compounds, 15% hits; further: nearly all actives have a fitted effect of over 55% in size
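Growth of hTDP1-complemented DT40 Tdp1-knockout cells is measured by ATP luminescence after at least 48 hr compound exposure at 37 °C, with DMSO substituting for the 20 nM CPT used in the parallel screen.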
DT40 TDP1 CPT = growth inhibition of DT40 Tdp1-/-;hTDP1 cells with camptothecin (screen for TDP1 inhibitors) | chicken DT40 Tdp1-/-;hTDP1 cells + 20 nM CPT, ATP luminescence, 48 h | Potency, µM (series often up to 46.2 µM), hits mostly inhibitors | 420,000 compounds, 12% hits | AID 686979; further: nearly all actives have a fitted effect of over 55% in size
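Chicken DT40 Tdp1-/- cells complemented with human TDP1, 400 cells/well, exposed to compounds plus 20 nM camptothecin for at least 48 h at 37 C; viability read as ATP content by CellTiter-Glo luminescence.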
A number is an active result; n = inactive; u = inconclusive; x = no result shown; [ ] = remark or other dose. Unless noted, the call rests on the fitted dose curve; in most records, active means well fitted curve in the direction sought with a large enough effect; inconclusive means small, poorly fitted or top-dose-only effect, or another doubt; inactive means no such curve, though single readings can be large; an effect the other way counts as inactive or inconclusive.

SMILES	VP16 counter	RORg inh	IL-1B inflam inh	ELG1 DNA repair	TDP1 cell noCPT	DT40 TDP1 CPT
O=C(NCCN1CCN(c2ccccc2Cl)CC1)Nc1ccccc1	n	n[1.91 µM]	n	n	u	n
O=C(CCc1ccccc1)Nc1nnc(-c2ccc3c(c2)CCCC3)o1	u	14.1µM	n	u	u	18.4µM
CCc1nc(N2CCC3(CC2)OCCO3)c2nnn(Cc3ccccc3Cl)c2n1	n	n	u	n	16µM	u
COc1ccccc1N(CC(=O)NC1CCCCC1)C(=O)CNC(=O)c1cccs1	n	n	n	n	n	n
Cc1noc(C)c1C(=O)N1CCC[C@@]2(CCN(C(c3ccccc3)c3ccccc3)C2)C1	n	n	x	x	u	u
COc1ccc(-c2nnn(CC(=O)N(Cc3cccs3)C(C)C(=O)NCCC(C)C)n2)cc1OC (centres undefined)	n	n	n	u	20.6µM	14.6µM
C=CCC[C@H](Cc1ccc(F)cc1)C(=O)OC[C@@H](NC(=O)[C@@H](CC=C)CC(=O)N(CCO)Cc1ccccc1)C(C)(C)C	x	x	u	u	u	26µM
COC(=O)CSc1cc(SCC(=O)OC)c(C#N)c(SCC(=O)OC)c1	n	n	-113	n	n	n
COc1ccc(OC)c(/C=C/c2c3ccccc3cc[n+]2C)c1	x	x	x	x	1.4µM	2.2µM
CCOC(=O)CN(Cc1cc(OC)cc(N(C)C)c1OC)C(=O)C1CC(CO[Si](C)(C)C(C)(C)C)=CN1C(=O)OC(C)(C)C (centres undefined)	n	n	x	x	x	x
Cn1c(-c2cccs2)nc2ccccc21	n	13µM	n	u	u	n
COc1ccc(OC)c(N(CCN2C(=O)c3ccccc3C2=O)C(=O)CCl)c1	x	x	-104	x	21µM	u
CC(C)(C)OC(=O)N1CCC(CNC(=O)c2ccccc2)CC1	n	n	n	n	n	n
C=CCn1c(=O)c(C(=O)NCCc2ccccc2)c(O)c2ccccc21	u	14µM	n	n	u	21µM
CCCn1c(N)c(C(=O)CSc2nc(C3CC3)n(-c3ccccc3)n2)c(=O)[nH]c1=O	x	x	n	n	u	n
COc1ccc(CCNCC(=O)Nc2ccc(C)c(S(=O)(=O)N(C)C)c2)cc1	n	n	-75.7	n	4.61µM	n
CCc1nc2ccc(C(=O)NCc3ccccc3OC)cn2c1N(C)C(=O)Cc1ccccc1	x	x	n	x	u	u
CCC(c1nnnn1-c1ccc2c(c1)OCCO2)N1CCN(c2cccc(C)c2C)CC1 (centres undefined)	x	x	n	x	18µM	u
COC(=O)c1cc(Cl)ccc1NC(=O)CSc1ncc(S(=O)(=O)c2ccc(Br)cc2)c(=O)[nH]1	x	x	x	x	n	n
Cc1ccccc1NC(=S)NC(C)C(c1cccs1)N1CCOCC1 (centres undefined)	22µM	2.8µM	n	n	u	n
CCc1c(C)c(C#N)c2nc3ccccc3n2c1NCc1ccco1	n	n	n	u	u	23µM
CN(C(=O)CSc1nc2ccc(NC(=O)c3cccs3)cc2s1)c1ccccc1	x	x	x	x	16µM	23µM
CN(Cc1cc(Cl)cc(Cl)c1O)Cc1c(O)ccc2ccccc12	x	x	-96	x	u	u
Cc1ccc(C2NC(=O)c3ccccc3N2)c(C)c1 (centres undefined)	x	x	n	x	2.9µM	2.1µM
CN(C)CC(O)COC(c1ccc(Cl)cc1)c1ccc(Cl)cc1 (centres undefined)	n	n	-79	n	21µM	u
SMILES	VP16 counter	RORg inh	IL-1B inflam inh	ELG1 DNA repair	TDP1 cell noCPT	DT40 TDP1 CPT
CCN1CCCC1CNC(=O)c1cnn(-c2nccc(-c3cc(OC)ccc3OC)n2)c1C (centres undefined)	x	x	x	x	n	n
Cc1cccc(C2c3[nH]c4ccccc4c3CCN2C(=O)c2ocnc2C)n1 (centres undefined)	n	n	n	n	u	n
C=CC(=O)Nc1ccc(Nc2nc(NC3CCC(N(C)C)CC3)nc3c2ncn3C(C)C)cc1 (centres undefined)	x	x	-108.8	2.31µM	0.411µM	0.326µM
COc1ccc(C2/C=C\CN(CC3CCCCC3)C(Cc3ccccc3)C(=O)N2Cc2ccc(F)cc2)cc1 (centres undefined)	n	n	x	x	x	x
CCC(C(=O)NC1CCCCC1)n1c(SCc2cccc(F)c2)nc2ccncc21 (centres undefined)	u	u	n	n	u	u
Cc1sc(NC(=O)CS(=O)(=O)c2ccccc2)c(C#N)c1C	x	x	n	u	n	n
CC(C)CCn1c(O)c(N=NC(=O)Cn2ccc(C(F)(F)F)n2)c2ccccc21	n	n	n	n	23µM	21µM
CCN(CC(=O)Nc1cc(Cl)ccc1C)C(=O)c1ccc(N2CCCC2=O)cc1	x	x	n	u	n	n
O=C1CSC(c2ccccc2)N1Nc1nc(N2CCOCC2)nc(N2CCOCC2)n1 (centres undefined)	n	n	n	6.5µM	u	n
Cc1cc(/C=C/c2ccccc2)nc2ccccc12	x	x	x	x	10µM	u
O=C(N=Nc1c(O)[nH]c2ccccc12)c1cccc(S(=O)(=O)N2CCCCC2)c1	n	n	n	n	n	n
Cc1nn(-c2ccccc2)c(C)c1C(=O)NCc1ccccc1F	n	n	n	n	n	n
CCOC(=O)c1c(C)[nH]c(C)c1S(=O)(=O)N1CCC(C(=O)NCc2ccccc2Cl)CC1	x	x	x	x	n	n
CCc1cc2c(nc1CC)CCN(CC/C(C)=N/O[C@@H](C)c1cn([C@@H]3COC[C@@H]3O)nn1)C2	n[10 µM]	n[10 µM]	x	x	x	x
CCOC(=O)C1=c2/c(=C/c3ccncc3)c(N)c(C(=O)OC)n2C(=O)C(c2ccncc2)S1 (centres undefined)	n	n	n	u	u	u
COC(=O)c1sc2ncccc2c1OCc1ccc(Cl)cc1	n	n	n	n	n	n
O=S1(=O)CC(N2CCC(Cc3ccccc3)CC2)CN1C1CCCCC1 (centres undefined)	x	x	n	x	u	u
CCC(C(=O)NC1CCCCC1)n1c(SCc2cccc(C)c2)nc2ccncc21 (centres undefined)	u	u	n	n	u	25.9µM
COc1ccc2oc(C(=O)CCC(=O)O)c(N)c2c1	n	n	n	n	n	n
CCC1=C(OC(=O)N(CC)CC)N2C(=O)OC(=NCCOC)[C@]2(Cc2ccccc2)[C@H]2C1=CC[C@H]1C(=O)N(CC)C(=O)[C@H]12	n	n	n	n	n	n
COCC(=O)Nc1cc(C(=O)NC2CCc3ccccc32)c2c(c1)nc(-c1ccncc1)n2C (centres undefined)	x	x	x	x	u	n[9.04 µM]
O=S(=O)(Nc1cccc2cccnc12)c1ccccc1O	3.16µM	2µM	x	x	x	x

From PubChem BioAssay
